Test results from PubChem BioAssay (NCI).
About 83,000 compounds went through this panel and 20% of them were active in at least one assay; those are over-represented in the sample as a whole.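 For each line, cells grew in 96-well plates with the test compound present at a single concentration for 48 hours.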 Unmarked numbers belong to inactive results. Activity calls are given as the source filed them. The calls were made as follows: active = growth percent below 10; inactive = the rest.

Legend:
Test in all cases: NCI-60 one-dose screen, 48 h (100 = growth as untreated, 0 = no growth, -100 = all killed)
Details in all cases: 10 µM unless noted
RPMI-8226 leukemia = tested on: RPMI-8226 leukemia
OVCAR-8 ovarian = tested on: OVCAR-8 ovarian
OVCAR-5 ovarian = tested on: OVCAR-5 ovarian
OVCAR-4 ovarian = tested on: OVCAR-4 ovarian
SK-OV-3 ovarian = tested on: SK-OV-3 ovarian
IGROV1 ovarian = tested on: IGROV1 ovarian
OVCAR-3 ovarian = tested on: OVCAR-3 ovarian
HS 578T breast = tested on: HS 578T breast
NCI/ADR-RES ovarian = tested on: NCI/ADR-RES ovarian
T-47D breast = tested on: T-47D breast
BT-549 breast = tested on: BT-549 breast
MDA-MB-435 melanoma = tested on: MDA-MB-435 melanoma
SW-620 colon = tested on: SW-620 colon
MCF7 breast = tested on: MCF7 breast
HCT-116 colon = tested on: HCT-116 colon
HCC-2998 colon = tested on: HCC-2998 colon
KM12 colon = tested on: KM12 colon

| SMILES | growth (RPMI-8226 leukemia) | growth (OVCAR-8 ovarian) | growth (OVCAR-5 ovarian) | growth (OVCAR-4 ovarian) [%] | growth (SK-OV-3 ovarian) | growth (IGROV1 ovarian) | growth (OVCAR-3 ovarian) | growth (HS 578T breast) | growth (NCI/ADR-RES ovarian) | growth (T-47D breast) | growth (BT-549 breast) | growth (MDA-MB-435 melanoma) | growth (SW-620 colon) | growth (MCF7 breast) | growth (HCT-116 colon) | growth (HCC-2998 colon) | growth (KM12 colon) |
| --- | --- | --- | --- | --- | --- | --- | --- | --- | --- | --- | --- | --- | --- | --- | --- | --- | --- |
| CSc1ncccc1C(=O)OCC(=O)Nc1oc(C)c2c(C)n[nH]c(=O)c12 | 72.8% | 98.6% | 94.3% | 104 | 96% | -4.78% (active) | 106% | 104% | 102% | 103% | 99.1% | 107% | 105% | 84% | 109% | 113% | – |
| c1ccc(-c2nc3nonc3nc2-c2ccccc2)cc1 | 71.9% | 72.8% | 82.3% | 22.7 | 74% | 60.8% | 12.8% | 64.3% | 74.4% | 61.6% | 56.2% | 43.1% | 82.3% | 60.9% | 62.5% | 95.4% | 74.4% |
| O=C(/C=C/c1ccc([N+](=O)[O-])o1)NNC(=O)c1cc2ccccc2cc1O | -6.98% (active) | 8.19% (active) | 45.7% | 29.3 | 32.8% | -1.53% (active) | -32.3% (active) | 33% | 5.33% (active) | 2.44% (active) | -4.88% (active) | -13.3% (active) | -5.85% (active) | 32.9% | -100% (active) | -18.4% (active) | 11.6% |
| NC[C@@H]1O[C@H](O[C@@H]2[C@@H](CO)OC(O[C@@H]3[C@@H](O)[C@H](N)C[C@H](N)[C@H]3OC3O[C@H](CN)[C@@H](O)[C@H](O)[C@H]3N)[C@@H]2O)[C@H](N)[C@@H](O)[C@@H]1O (stereo partly drawn) | 104% | 98% | 104% | 107 | 119% | 110% | 111% | 111% | 105% | 115% | 109% | 102% | 109% | 103% | 102% | 108% | 110% |
| COc1ccc(/C=C/c2c(C(=O)/C=C/c3ccc(Cl)cc3)c(C)nc3ccccc23)cc1 | -28.6% (active) | 20.9% | 16.9% | 40.6 | 64.5% | 13.6% | -4.96% (active) | 34.4% | 12.4% | 23.2% | 54.5% | 2.02% (active) | -17% (active) | 26.2% | -64.6% (active) | -48.6% (active) | 30.2% |
| Oc1ccc(Cl)cc1Cc1cc(Cl)cc(Cl)c1O | 0.811% (active) | 73.4% | 92.3% | 17.5 | 70.8% | 66% | -8.34% (active) | -14.8% (active) | 24.6% | 40.7% | -11.4% (active) | 15.4% | 28% | 60.1% | 37.1% | 70.6% | 37.6% |
| N#C/C(=C\c1cccc2cnccc12)n1nnc2cccc(F)c21 | 6.88% (active) | 41.7% | 31.8% | 38.7 | 90.2% | 26.5% | 35.3% | 47.1% | 23.8% | 23.5% | 17% | 29% | 21.5% | 19.3% | 10.4% | 42.7% | 62.1% |
| O=C(N/N=C/c1c(Cl)cccc1Cl)c1ccc(C(F)(F)F)nc1Nc1cccc(C(F)(F)F)c1 | 13.8% | 18.7% | 20.5% | 13.1 | 15% | 12.4% | -58% (active) | 11.4% | -4.2% (active) | -9.07% (active) | -5.79% (active) | 24.2% | 7.71% (active) | 1.97% (active) | -19.6% (active) | -29.2% (active) | 8.17% (active) |
| O=C(Cc1ccc(F)c(Cl)c1)Nc1cc(C2(C(F)(F)F)CC2)nn1CC1CCCCC1 | 4.24% (active) | 8.52% (active) | 0.818% (active) | 13.5 | -19.9% (active) | 24.5% | 6.25% (active) | -0.843% (active) | 4.86% (active) | -0.285% (active) | 5.11% (active) | 3.02% (active) | 12.6% | -0.278% (active) | 5.8% (active) | 14.9% | 0.921% (active) |
| O=S(=O)(NCCCNc1cc(-c2c(-c3cccc(O)c3)nc3sccn23)ccn1)c1cccc2ccccc12 | 8.85% (active) | 19% | 102% | 36.4 | 58.2% | 30.6% | 40.1% | 22.7% | 77% | 8.57% (active) | 25.5% | 35.6% | 47.1% | 35.4% | 33.1% | 59.2% | 34.8% |
| CC(=O)OC[C@H]1OC(Sc2sc(C(=O)c3ccc(Br)cc3)c(N)c2-c2nc3ccccc3s2)[C@H](OC(C)=O)[C@@H](OC(C)=O)[C@H]1OC(C)=O (stereo partly drawn) | 65.5% | 80.3% | 105% | 46.9 | 57.3% | 68.8% | 67.1% | 95.4% | 88.4% | 67.4% | 90.2% | 91.7% | 104% | 94.6% | 91.3% | 98.8% | 95.7% |
| CN(C(=O)NCc1cccc(F)c1Cl)[C@H](COC(=O)Nc1cc2ccccc2cn1)CC(O)CO (stereo partly drawn) | 119% | 88.1% | 95.8% | 94.6 | 78.5% | 71.9% | 103% | -0.749% (active) | 98.6% | 89% | 43.9% | 104% | 92.2% | 98.9% | 95.4% | 110% | 104% |
| CC(=O)OC[C@H]1OC(Sc2sc(C(=O)c3ccc(Cl)cc3)c(N)c2-c2nc3ccccc3s2)[C@H](OC(C)=O)[C@@H](OC(C)=O)[C@@H]1OC(C)=O (stereo partly drawn) | 73% | 72.6% | 87.3% | 52.5 | 90.5% | 70.9% | 103% | 71.4% | 78.7% | 89.5% | 98.5% | 96.5% | 82.7% | 82.1% | 50.8% | 109% | 89.3% |
| COc1cc(C(=O)N/N=C/c2cc3cc(OCc4ccccc4)ccc3nc2OC)cc(OC)c1OC | 35.6% | 68.4% | 86.9% | 63.4 | 91.1% | 111% | 99.4% | 61.2% | 82.2% | 54.3% | 73.4% | 88.3% | 91.6% | 78.4% | 85.7% | 96.7% | 96.2% |
| C[C@]12CC[C@@H]3c4cc(OC(F)F)c(OS(N)(=O)=O)cc4CC[C@H]3[C@@H]1CC[C@@H]2OS(N)(=O)=O | 39.3% | 46.2% | 94.9% | 76.1 | 44.7% | 47.6% | 16.2% | 5.84% (active) | 11.3% | 43.4% | 62.7% | 42.8% | 22% | 20.2% | 20.3% | 74.1% | 35.6% |
| CC1=NN(c2ccc(S(=O)(=O)O)cc2)C(=O)C1N=Nc1ccc(-c2ccc(N=Nc3ccc(OS(=O)(=O)c4ccc(C)cc4)cc3)c(S(=O)(=O)O)c2)cc1 (stereo not drawn) | 74.5% | 102% | 76.6% | 93.8 | 95.4% | -7.99% (active) | 111% | 80% | 97.9% | 90.3% | 68.4% | 95.1% | 103% | 88.7% | 93.9% | 104% | 105% |
| COc1cc(C)c(Cc2cnc(N)nc2N)cc1OC | 82.1% | 105% | 99.6% | 99.5 | 105% | 95.1% | 114% | 103% | 104% | 92.7% | 95.4% | 112% | 102% | 101% | 112% | 108% | 111% |
